Assay results taken from the supplement of paper PMC9177965.
Where “and” joins values, the source holds several entries; their conditions need not be identical. Equal values may be shown once.

Columns and labels:
[1] = system: HT29 RNF43 G659fs (RNF43 659mut, CRISPR-edited); test: cell viability activity relative to DMSO (negative = inhibition); higher = more viable cells (less growth inhibition); settings: 5 µM; 96 h
Description: (§1)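 Broad Repurposing Library primary screen at a single dose of 5 uM. HT29 sg-Ctrl and HT29 RNF43 G659fs CRISPR-edited isogenic cells were seeded at 2500 cells/well in 384-well plates in duplicate and treated for 96 h. Viability was read by CellTiter-Glo and reported as % activity relative to DMSO, with MG132 as the positive control (negative = growth inhibition).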

[2] = system: HT29 sg-Ctrl (RNF43 wildtype); test: as above; settings: 5 µM; 96 h
Description: as §1

Row | SMILES | cell viability activity [1] | cell viability activity [2]
1 | CC(C)(C)CC(C)(C)c1ccc(OCCOCC[N+](C)(C)Cc2ccccc2)cc1 | -98.5% | -97.2%
2 | O=[N+]([O-])c1ccc2c(c1)S(=O)(=O)C=C2 | -95% | -91%
3 | FC(F)c1nc2ccccc2n1-c1nc(N2CCOCC2)nc(N2CCOCC2)n1 | -33% | -29.7%
4 | CC(C)[C@](O)(c1ccc2cc(OC(F)F)c(OC(F)F)cc2c1)c1c[nH]nn1 | -54.8% | 9.17%
5 | COc1cc2ncn(-c3cc(OCc4ccccc4C(F)(F)F)c(C(N)=O)s3)c2cc1OC | -72.5% | -65.4%
6 | OCCNCCCOc1cccc(Cl)c1Cl | -45.4% | -43.2%
7 | Nc1ncnc2c1c(-c1cccc(OCc3ccccc3)c1)cn2C1CC(CN2CCC2)C1 (stereo not drawn) | -55.1% | -61.2%
8 | C=CC(=O)Nc1cccc(Nc2nc(Nc3ccc(OCCOC)cc3)ncc2F)c1 | -33.3% | -44.1%
9 | Cc1nc(N)sc1-c1ccnc(Nc2ccc(N3CCOCC3)cc2)n1 | -59.7% | -59.8%
10 | CCN(CC)CCNc1ccc(CO)c2sc3ccccc3c(=O)c12 | -23.1% | -27.7%
11 | CCC[C@H](Nc1nc(-c2ccc(NC(=O)NCC)c(OC)c2)ncc1C)c1cccnc1 | -57.8% | -49.4%
12 | C[C@@H](Oc1cc(-n2cnc3ccc(CN4CCN(C)CC4)cc32)sc1C(N)=O)c1ccccc1C(F)(F)F | -89.5% | -76.1%
13 | Cc1ccc(C(=O)Nc2ccc(CN3CCN(C)CC3)c(C(F)(F)F)c2)cc1C#Cc1cnc2[nH]ncc2c1 | -96.2% | -94%
14 | O=C(O)/C=C/c1ccc(O)c(O)c1 | -66.6% | -80.2%
15 | COc1ccc(-c2nc(N3CCOCC3)c3sc(CN(C)c4ncc(C(=O)NO)cn4)cc3n2)cn1 | -94.5% | -93.5%
16 | CC1(C)CC(Oc2ccc(-c3ccc(-c4cn[nH]c4)cc3O)nn2)CC(C)(C)N1 | -77% | -89.2%
17 | COc1c(OCCCN2CCOCC2)ccc2c3n(c(=NC(=O)c4cnc(N)nc4)nc12)CCN3 | -59.6% | -46.8%
18 | CNC(=O)c1ccccc1Nc1nc(Nc2ccc3c(c2OC)CCC[C@H](N2CCN(CCO)CC2)C3)ncc1Cl | -89.4% | -85.5%
19 | CN1CCN(CCOc2cc(OC3CCOCC3)c3c(Nc4c(Cl)ccc5c4OCO5)ncnc3c2)CC1 | -54.8% | -58.9%
20 | COc1cccc2c1C(=O)c1c(O)c3c(c(O)c1C2=O)C[C@@](O)(C(=O)CO)C[C@@H]3O[C@H]1C[C@H](N)[C@@H](O)[C@H](C)O1 | -93.5% | -76.5%
21 | CC(C)(O)C(=O)N1CCN(c2ccc(C(F)(F)F)c(C3=C(c4c[nH]c5ccccc45)C(=O)NC3=O)c2)CC1 | -43.1% | -32.7%
22 | CCCS(=O)(=O)Nc1ccc(F)c(C(=O)c2c[nH]c3ncc(Cl)cc23)c1F | -46.8% | -47.2%
23 | Cn1ccc2cc(NC(=O)Nc3cccnc3)ccc21 | -29.2% | -52%
24 | CO[C@H]1C(=O)[C@]2(C)[C@@H](OC)C[C@H]3OC[C@@]3(OC(C)=O)[C@H]2[C@H](OC(=O)c2ccccc2)[C@]2(O)C[C@H](OC(=O)[C@H](O)[C@@H](NC(=O)OC(C)(C)C)c3ccccc3)C(C)=C1C2(C)C | -45% | -50.5%
25 | CNCCCOc1cc(F)c(-c2c(Cl)nc3ncnn3c2N[C@@H](C)C(F)(F)F)c(F)c1 | -72.6% | -62.1%

Row | SMILES | cell viability activity [1] | cell viability activity [2]
26 | CC(=O)c1cc2c(o1)C(=O)c1ccccc1C2=O | -97.1% | -96.4%
27 | CN(C)C/C=C/C(=O)Nc1ccc(C(=O)Nc2cccc(Nc3ncc(Cl)c(-c4c[nH]c5ccccc45)n3)c2)cc1 | -87.2% | -86.4%
28 | CC(C)(C)c1cc(NC(=O)Nc2ccc(-c3cn4c(n3)sc3cc(OCCN5CCOCC5)ccc34)cc2)no1 | -46.2% | -40.7%
29 | NC(=O)N1CCC(CC(=O)N2CCC([C@H]3c4ncc(Br)cc4CCc4cc(Cl)cc(Br)c43)CC2)CC1 | -51% | -56.6%
30 | CN1CCC[C@@H]1Cc1c[nH]c2ccc(CCS(=O)(=O)c3ccccc3)cc12 | -25.1% | -27.2%
31 | C[n+]1cc2c3c(ccc2c2ccc4cc5c(cc4c21)OCO5)OCO3 | -97.3% | -96.2%
32 | COc1cc2c(cc1-c1c(C)noc1C)ncc1[nH]c(=O)n([C@H](C)c3ccccn3)c12 | -60.5% | -68.4%
33 | CC(C)(C)c1cc(/C=C(\C#N)C(N)=S)cc(C(C)(C)C)c1O | -85.1% | -77%
34 | Cc1cc(I)ccc1Nc1c(C(=O)NOCC2CC2)cc(F)c(F)c1F | -65.5% | -71.6%
35 | CN(C)C/C=C/C(=O)Nc1cccc(C(=O)Nc2cccc(Nc3ncc(Cl)c(-c4c[nH]c5ccccc45)n3)c2)c1 | -91.7% | -94.7%
36 | CC(C)c1cc(C(C)C)c(-c2csc(N(CCN(C)C)Cc3cccnc3)n2)c(C(C)C)c1 | -24% | -63.4%
37 | Cc1ccc(C(=O)Nc2ccc(Oc3cc4cnn(C)c4cc3-c3cn[nH]c3)c(F)c2)c(=O)n1-c1ccc(F)cc1 | -41.5% | -29%
38 | CC(C)c1cc(C(=O)N2Cc3ccc(CN4CCN(C)CC4)cc3C2)c(O)cc1O | -91.7% | -88.3%
39 | N=C(NCCCCCCNC(=N)NC(=N)Nc1ccc(Cl)cc1)NC(=N)Nc1ccc(Cl)cc1 | -45.1% | -24.9%
40 | CN[C@@H](C)C(=O)N[C@H](C(=O)N1CCC[C@H]1C(=O)N[C@H]1c2ccccc2C[C@H]1OCC#CC#CCO[C@@H]1Cc2ccccc2[C@@H]1NC(=O)[C@@H]1CCCN1C(=O)[C@@H](NC(=O)[C@H](C)NC)C1CCCCC1)C1CCCCC1 | -58.1% | -77.2%
41 | Cn1c(Nc2ccc(C(F)(F)F)cc2)nc2cc(Oc3ccnc(-c4ncc(C(F)(F)F)[nH]4)c3)ccc21 | -82% | -67.4%
42 | CCOc1cc(C(=O)N2CCC(N3CCN(C)CC3)CC2)ccc1Nc1ncc2c(n1)N(C1CCCC1)c1ccccc1C(=O)N2C | -64.4% | -65.5%
43 | CN1C/C=C/CCOc2cccc(c2)-c2ccnc(n2)Nc2cccc(c2)C1 | -92.8% | -89.6%
44 | C=C1/C(=C\C=C2/CCC[C@]3(C)[C@@H]([C@H](C)CCCC(C)C)CC[C@@H]23)C[C@@H](O)C[C@@H]1O | -54.3% | -70%
45 | COc1cc2ncnc(Sc3nnc(C)s3)c2cc1OC | -29.5% | 14.6%
46 | Cc1cccc(/C=N/Nc2cc(N3CCOCC3)n3nc(-c4ccncc4)cc3n2)c1 | -56.4% | -51.8%
47 | C=C1CC[C@@H]2[C@](C)(CO)[C@H](O)CC[C@@]2(C)[C@@H]1C/C=C1/C(=O)OC[C@H]1O | -27.5% | -0.518%
48 | CC(C)N(C[C@H]1O[C@@H](n2cnc3c(N)ncnc32)[C@H](O)[C@@H]1O)[C@H]1C[C@@H](CCc2nc3cc(C(C)(C)C)ccc3[nH]2)C1 | -24.1% | -26.5%
49 | CCCCCCCCCCCCCCC[C@@H](O)[C@@H](N)CO | -36.8% | -43.8%
50 | COC(=O)c1ccccc1-c1c2ccc(=N)cc-2oc2cc(N)ccc12 | -44.3% | -37.4%

Row | SMILES | cell viability activity [1] | cell viability activity [2]
51 | COc1cc(OC)cc(N(CCNC(C)C)c2ccc3ncc(-c4cnn(C)c4)nc3c2)c1 | -70.3% | -64.7%
52 | CCCCCCCCN=c1ccn(CCCCCCCCCCn2ccc(=NCCCCCCCC)cc2)cc1 | -94.6% | -92.1%
53 | CC[C@@H]1C(=O)N(C)c2cnc(Nc3ccc(C(=O)NC4CCN(C)CC4)cc3OC)nc2N1C1CCCC1 | -83.2% | -90.4%
54 | C=CC(=O)Nc1cc(Nc2nccc(-c3cn(C)c4ccccc34)n2)c(OC)cc1N(C)CCN(C)C | -82.3% | -50.6%
55 | COc1cc(OC)c(/C=C/S(=O)(=O)Cc2ccc(OC)c(NCC(=O)O)c2)c(OC)c1 | -58.2% | -54.8%
56 | C#C[C@]1(O)CC[C@H]2[C@@H]3CCC4=C(CCC(=O)C4)[C@H]3CC[C@@]21C | -62.8% | -59.4%
57 | CCOC(=O)CCNc1cc(N2CCc3ccccc3CC2)nc(-c2ccccn2)n1 | -82.7% | -27.5%
58 | COc1cc(OC)c(/C=C/S(=O)(=O)Cc2ccc(OC)c(OP(=O)(O)O)c2)c(OC)c1 | -26.7% | -12.1%
59 | C[C@@H](NC(=O)c1ncnc(N)c1Cl)c1ncc(C(=O)Nc2cc(C(F)(F)F)c(Cl)cn2)s1 | -24.4% | -29.1%
60 | C=CCn1c(=O)c2cnc(Nc3ccc(N4CCN(C)CC4)cc3)nc2n1-c1cccc(C(C)(C)O)n1 | -74.4% | -81%
61 | C[C@@H](Oc1cc(-c2cnn(C3CCNCC3)c2)cnc1N)c1c(Cl)ccc(F)c1Cl | -97.1% | -95.4%
62 | O=C(Cc1ccc(-c2ccc(OCCN3CCOCC3)cc2)cn1)NCc1ccccc1 | -59.4% | -52%
63 | O=C(/C=C\n1cnc(-c2cc(C(F)(F)F)cc(C(F)(F)F)c2)n1)NNc1cnccn1 | -73.9% | -69.8%
64 | Clc1ccc(NN=C(c2ccccc2)c2ccccn2)nc1 | -70.7% | -65.6%
65 | CNc1ncc2cc(-c3cc(NC(=O)NCCC(C)(C)C)c(F)cc3C)c(C)nc2n1 | -69% | -58.9%
66 | Cc1cccc(-c2[nH]c(C(C)(C)C)nc2-c2ccc3c(c2)OCO3)n1 | -79.2% | -50.7%
67 | CN(C)CCOc1ccc(-c2nc(-c3ccncc3)c(-c3ccc4c(c3)CC/C4=N\O)[nH]2)cc1 | -44.3% | -45.8%
68 | O=C(/C=C/c1ccc(CN(CCO)CCc2c[nH]c3ccccc23)cc1)NO | -95.4% | -92.2%
69 | COC(=O)N[C@@H](C)CNc1nccc(-c2cn(C(C)C)nc2-c2cc(Cl)cc(NS(C)(=O)=O)c2F)n1 | -69.5% | -72.4%
70 | COC(=O)c1ccc2c(C(=Nc3ccc(N(C)C(=O)CN4CCN(C)CC4)cc3)c3ccccc3)c(O)[nH]c2c1 | -73.8% | -34.2%
71 | CCCCc1oc2ccc(NS(C)(=O)=O)cc2c1C(=O)c1ccc(OCCCN(CCCC)CCCC)cc1 | -96.2% | -91.7%
72 | O=C(Nc1nc2ccc(NC(=O)C34CC5CC(CC(C5)C3)C4)cc2s1)c1ccccc1 | -37.7% | -29.4%
73 | C[C@]1(O)C[C@@H](c2nc(-c3ccc4ccc(-c5ccccc5)nc4c3)c3c(N)nccn32)C1 | -32.5% | -26.2%
74 | COc1cccc2c1C(=O)c1c(O)c3c(c(O)c1C2=O)C[C@@](O)(C(=O)CO)C[C@@H]3O[C@H]1C[C@H](N)[C@H](O)[C@H](C)O1 | -94% and -83.9% | -89.6% and -89.8% and -68.3%
